Only some compounds are listed: those with a hit (about 15% of all), similar ones and a draw of the others.
HCV inh: qHTS Assay for Inhibitors of Hepatitis C Virus (HCV); Huh7.5.1 HCVcc-Cre infection, luciferase reporter, 44 h; 340,000 compounds, 3.4% hits; Potency, µM (top dose mostly 41.8 µM), usual class: inhibitors; AID 651820, 2012
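Compounds are dispensed onto cells plated 4 h earlier at 1,000 per well, with HCVcc-Cre virus (about 0.5 moi) added next. Following 44 h of culture, luminescent signal is measured for 15 sec after 15 min with substrate at room temperature.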
Sm TGR block: qHTS Assay for the Inhibitors of Schistosoma Mansoni Peroxiredoxins. Potency, µM (top dose mostly 114 µM), actives largely listed as inhibitors. purified TGR, DTNB reduction, TNB absorbance 405 nm. Schistosoma mansoni thioredoxin glutathione reductase (TGR), Q962Y6. 360,000 compounds, 3% hits; note: nearly all actives have a fitted effect of over 60% in size
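Kinetic colorimetric format: TGR-catalysed, NADPH-driven DTNB reduction monitored via TNB absorbance. Enzyme dispensed at 20 nM; compound exposure 15 min at room temperature before reaction start.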
HCMV antiviral: qHTS Assay for inhibitors of the human cytomegalovirus (HCMV); AID 1259415, 2018; 410,000 compounds, 4.5% hits; HFF cells, HCMV-luciferase reporter, 72 h; hits give low values; activity change, negative = inhibition, % at 57.5 µM; in the data active = activity change below about -60%; inconclusive = no clear call, values can overlap the other calls; inactive = above about -39%
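HFF cells seeded 16 h at 37C, treated with compounds, infected with luciferase-reporter HCMV at MOI 1 PFU/cell; luciferase read at 72 h post infection, normalized to buffer-only and Salinomycin controls.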
Pf growth 48h: Primary qHTS for delayed death inhibitors of the malarial parasite plastid, 48 hour incubation; P. falciparum luciferase growth in erythrocytes, 48 h; Potency, µM (doses to about 28.7 µM), most hits filed as inhibitors; 310,000 compounds, 5.9% hits; AID 504832, 2011
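Erythrocytes infected with P. falciparum carrying an integrated firefly luciferase reporter (2% hematocrit, 0.1% parasitemia final) were exposed to compounds in RPMI 1640 with 0.5% Albumax at 37 C, 5% CO2. Growth inhibition was scored as reduced luminescence.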
Pf growth 96h: Primary qHTS for delayed death inhibitors of the malarial parasite plastid, 96 hour incubation | P. falciparum luciferase reporter growth, 96 h | Potency, µM (titrated, usually from 28.7 µM), most hits filed as inhibitors | 320,000 compounds, 6.9% hits | AID 504834, 2011
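P. falciparum expressing integrated firefly luciferase grown in erythrocytes (2% hematocrit, 0.05% parasitemia final) with compounds for 96 hours at 37 C, 5% CO2. Growth inhibition read as loss of luminescence after adding luciferase detection reagent.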
SARS PLP yeast: qHTS of Yeast-based Assay for SARS-CoV PLP | Potency, µM (titrated, usually from 32.9 µM), actives largely listed as activators | S. cerevisiae expressing SARS-CoV PLpro, growth rescue | 330,000 compounds, 0.19% hits; calls by dose curve; note: nearly all actives have a fitted effect of over 55% in size
Numbers stand for hits; - = inactive; ? = inconclusive; . = no result given. Unless noted, calls come from the whole dose curve; as a rule, active = well fitted curve in the direction sought with a large enough effect; inconclusive = small, poorly fitted or top-dose-only effect, or another doubt; inactive = no such curve, though single readings can be large; an effect the other way counts as inactive or inconclusive.

SMILES	HCV inh	Sm TGR block	HCMV antiviral	Pf growth 48h	Pf growth 96h	SARS PLP yeast
CSc1ccc(CCNC(=O)c2ccc3c(c2)nc2n3CCCCC2)cc1	.	-	-76	.	.	.
Cc1nn2c(=O)cc(CSCC(=O)Nc3ccccc3F)nc2s1	-	-	-	-	?	-
Cc1ccc2[nH]cc(C(c3ccccc3)c3ccc(Cl)s3)c2c1 (stereo unspecified)	.	-	?	.	.	.
O=C(COc1cccc(NC(=O)c2ccccc2)c1)c1ccc(F)cc1	?	-	?	-	-	-
COC(=O)c1cccnc1-n1c(=O)c2cccnc2n(CC(=O)Nc2ccc(Br)cc2)c1=O	?	-	-	?	-	-
Oc1ccc(N=Nc2ccccc2C(F)(F)F)c2cccnc12	3.2µM	-	-97	1.5µM	0.93µM	-
Cc1ccc(NC(=O)C(=O)NCC(c2ccc3c(c2)OCO3)N2CCN(C)CC2)cc1C (stereo unspecified)	.	-	-	.	.	.
CCOc1ccccc1CNC(=O)CCC(=O)N1Cc2ccccc2Oc2ncccc21	-	-	?	-	9.3µM	-
Cc1ccnc(NC(=O)Cn2c(=O)oc3ccccc32)c1	-	-	.	-	-	-
Fc1cccc(CSc2ccc3nnc(-c4ccccn4)n3n2)c1	-	-	-	?	1.9µM	-
COc1ccc(CCNC(=O)c2nc(SCc3ccc(F)cc3)ncc2Cl)cc1OC	.	-	?	.	.	.
C=CCSC1=N/C(=C\c2ccsc2)C(=O)S1	-	-	-	-	-	-
CC(=O)c1ccc(C(=O)N2CCc3c([nH]c4ccccc34)C2c2ccccn2)s1 (stereo unspecified)	-	-	-	?	?	-
COc1cccc(CCNC(=O)C2CCCN(c3ncnc4c3nc3n4CCCCC3)C2)c1OC (stereo unspecified)	?	-	-	-	-	?
COc1cc(/C=C(/NC(=O)c2ccccc2)C(=O)Nc2ccc(O)cc2)c([N+](=O)[O-])cc1OC	-	-	-73.2	-	10.4µM	-
Cc1ccc(NC(=O)c2ccc(Cl)c(S(=O)(=O)NCC3CCCO3)c2)c(O)c1 (stereo unspecified)	?	-	-	?	6.57µM	-
C=CCC1NS(=O)(=O)O[C@H](CCCC)[C@@H]1O (stereo partly specified)	-	-	?	-	-	-
O=c1c2ccccc2nc(-c2ccco2)n1CCc1ccc(O)cc1	?	-	-	?	?	-
O=C(C1=C(O)C(=O)N(CCN2CCOCC2)C1c1ccccn1)c1cccs1 (stereo unspecified)	-	20µM	-	-	.	-
O=c1c2c(nc3c(-c4ccc(Cl)cc4)c[nH]n13)CCCC2	?	-	-78	4.7µM	-	-
O=Cc1ccc(OCC(=O)Nc2ccccc2C(F)(F)F)cc1	-	-	-	-	-	-
COC(=O)CCC(=O)N(CCN(C(=O)CCC(=O)OC)c1ccccc1)c1ccccc1	-	-	-95	-	?	-
Cc1ccc(NC(=O)c2cnc(SCC(=O)N3CCOCC3)n(C)c2=O)cc1C	.	-	?	.	.	.
Cc1c(NC(=O)C(C)N2CC(C)OC(C)C2)c(=O)n(-c2ccccc2)n1C (stereo unspecified)	-	?	-	-	.	-
c1ccc(-c2cc3c(N4CCOCC4)ncnc3s2)cc1	10µM	-	-	-	-	-
COc1ccc(C)cc1N(C)C(=O)c1sc2nc3n(c(=O)c2c1C)CCCCC3	.	22µM	-	.	.	.
CC1OC(C2CCCCC2)Cc2[nH]c(=S)[nH]c(=O)c21 (stereo unspecified)	.	.	-	.	.	.
COC(=O)c1ccccc1NC(=O)c1cnn2cccnc12	-	-	-	-	-	-
COC(=O)c1ccccc1NS(=O)(=O)c1ccc(Cl)nc1	-	-	-	-	-	-

Source: PubChem BioAssay
